# Test results reported in PubChem BioAssay AID1159580 (chemical genetic matrix, 2015).
# In all, about 5,500 compounds went through this assay and about 2,000 (36%) were called active. Roughly 18% stayed inconclusive and do not appear here. The list shows a part of the results. Values without a mark were called inactive. Cut-off read from the data, not from the text of the source: active = normalized growth mostly below about 0.91 (no sharp cut-off); inconclusive = no clear call, values can overlap the other calls; inactive = mostly above about 0.92.
# Experiment: chemical genetic growth profiling, strain panel (AID 1159580);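 note: tested at 20 µM; growth read once vehicle control cultures reached saturation at 30 °C; 1 = growth at the plate median or of vehicle wells; lower values mean less growth of the strain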
# Details: growth OD
# [1] = S. cerevisiae deletion strains, locus YBR229C, strain ROT2, hits give low values
# [2] = S. cerevisiae deletion strains, locus YDL101C, strain DUN1, hits give low values
# [3] = S. cerevisiae deletion strains, locus YEL061C, strain CIN8, hits give low values
# [4] = S. cerevisiae deletion strains, locus YGR078C, strain PAC10, hits give low values
# [5] = S. cerevisiae deletion strains, locus YHR030C, strain SLT2, hits give low values
# [6] = S. cerevisiae deletion strains, locus YJR043C, strain POL32, hits give low values
# [7] = S. cerevisiae deletion strains, locus YLR039C, strain RIC1, hits give low values
# [8] = S. cerevisiae deletion strains, locus YLR262C, strain YPT6, hits give low values
# [9] = S. cerevisiae deletion strains, locus YNL153C, strain GIM3, hits give low values
# [10] = S. cerevisiae deletion strains, locus YPL241C, strain CIN2, hits give low values
# [11] = S. cerevisiae strains, strain wild type, hits give low values
compound,measurement,setting,value
COC(=O)C[C@H]1C(C)(C)[C@H](O)[C@@H]2CC3=C4CC(O)O[C@@H](c5ccoc5)[C@]4(C)CCC3[C@@]1(C)C2=O (stereo partly drawn),normalized growth,"S. cerevisiae deletion strains, locus YBR021W, strain FUR4, hits give low values",1.01
same,normalized growth,[1],0.948
same,normalized growth,"S. cerevisiae deletion strains, locus YCL029C, strain bik1, hits give low values",0.969
same,normalized growth,"S. cerevisiae deletion strains, locus YDL035C, strain GPR1, hits give low values",0.974
same,normalized growth,"S. cerevisiae deletion strains, locus YDL074C, strain BRE1, hits give low values",0.966
same,normalized growth,[2],0.99
same,normalized growth,"S. cerevisiae deletion strains, locus YDL185W, strain tfp1, hits give low values",0.971
same,normalized growth,"S. cerevisiae deletion strains, locus YDL192W, strain arf1, hits give low values",0.978
same,normalized growth,"S. cerevisiae deletion strains, locus YDR101C, strain arx1, hits give low values",0.983
same,normalized growth,"S. cerevisiae deletion strains, locus YDR162C, strain NBP2, hits give low values",0.984
same,normalized growth,"S. cerevisiae deletion strains, locus YDR318W, strain mcm21, hits give low values",0.992
same,normalized growth,"S. cerevisiae deletion strains, locus YDR388W, hits give low values",0.979
same,normalized growth,"S. cerevisiae deletion strains, locus YDR502C, strain sam2, hits give low values",1.02
same,normalized growth,[3],0.974
same,normalized growth,"S. cerevisiae deletion strains, locus YER110C, hits give low values",0.985
same,normalized growth,"S. cerevisiae deletion strains, locus YER155C, strain BEM2, hits give low values",1
same,normalized growth,"S. cerevisiae deletion strains, locus YER167W, strain BCK2, hits give low values",0.969
same,normalized growth,"S. cerevisiae deletion strains, locus YGL078C, strain dbp3, hits give low values",1.03
same,normalized growth,"S. cerevisiae deletion strains, locus YGL086W, strain mad1, hits give low values",1
same,normalized growth,"S. cerevisiae deletion strains, locus YGL248W, strain PDE1, hits give low values",0.991
same,normalized growth,[4],1.02
same,normalized growth,"S. cerevisiae deletion strains, locus YGR135W, strain pre9, hits give low values",1.07
same,normalized growth,"S. cerevisiae deletion strains, locus YGR229C, strain SMI1, hits give low values",1.02
same,normalized growth,"S. cerevisiae deletion strains, locus YGR252W, strain gcn5, hits give low values",1.03
same,normalized growth,[5],0.996
same,normalized growth,"S. cerevisiae deletion strains, locus YHR079C, strain IRE1 (second series), hits give low values",0.993
same,normalized growth,"S. cerevisiae deletion strains, locus YHR094C, strain hxt1, hits give low values",0.984
same,normalized growth,"S. cerevisiae deletion strains, locus YHR129C, strain ARP1, hits give low values",0.99
same,normalized growth,"S. cerevisiae deletion strains, locus YHR200W, strain rpn10, hits give low values",0.999
same,normalized growth,"S. cerevisiae deletion strains, locus YIL066C, strain RNR3, hits give low values",0.948
same,normalized growth,"S. cerevisiae deletion strains, locus YIL073C, strain SPO22, hits give low values",0.964
same,normalized growth,"S. cerevisiae deletion strains, locus YIL125W, strain kgd1, hits give low values",0.986
same,normalized growth,"S. cerevisiae deletion strains, locus YIR030C, strain dcg1, hits give low values",0.99
same,normalized growth,"S. cerevisiae deletion strains, locus YJL095W, strain BCK1, hits give low values",0.993
same,normalized growth,"S. cerevisiae deletion strains, locus YJL134W, strain LCB3, hits give low values",0.971
same,normalized growth,"S. cerevisiae deletion strains, locus YJL168C, strain set2, hits give low values",0.991
same,normalized growth,"S. cerevisiae deletion strains, locus YJL187C, strain SWE1 (second series), hits give low values",1
same,normalized growth,[6],0.975
same,normalized growth,"S. cerevisiae deletion strains, locus YKL009W, strain mrt4, hits give low values",0.953
same,normalized growth,"S. cerevisiae deletion strains, locus YKL068W, hits give low values",0.985
same,normalized growth,"S. cerevisiae deletion strains, locus YKL085W, strain MDH1 (second series), hits give low values",0.988
same,normalized growth,"S. cerevisiae deletion strains, locus YKL085W, strain MDH1, hits give low values",0.988
same,normalized growth,"S. cerevisiae deletion strains, locus YKL190W, strain CNB1, hits give low values",0.98
same,normalized growth,"S. cerevisiae deletion strains, locus YKR001C, strain vps1, hits give low values",0.978
same,normalized growth,[7],0.964
same,normalized growth,"S. cerevisiae deletion strains, locus YLR058C, strain SHM2, hits give low values",0.975
same,normalized growth,"S. cerevisiae deletion strains, locus YLR102C, strain apc9, hits give low values",0.991
same,normalized growth,[8],0.99
same,normalized growth,"S. cerevisiae deletion strains, locus YLR268W, strain sec22, hits give low values",0.953
same,normalized growth,"S. cerevisiae deletion strains, locus YLR330W, strain CHS5, hits give low values",0.986
same,normalized growth,"S. cerevisiae deletion strains, locus YLR371W, strain rom2, hits give low values",0.986
same,normalized growth,"S. cerevisiae deletion strains, locus YLR418C, strain cdc73, hits give low values",0.975
same,normalized growth,"S. cerevisiae deletion strains, locus YML016C, strain PPZ1, hits give low values",0.977
same,normalized growth,"S. cerevisiae deletion strains, locus YML032C, strain rad52, hits give low values",0.976
same,normalized growth,"S. cerevisiae deletion strains, locus YML124C, strain tub3, hits give low values",0.992
same,normalized growth,"S. cerevisiae deletion strains, locus YMR078C, strain ctf18, hits give low values",0.989
same,normalized growth,"S. cerevisiae deletion strains, locus YMR223W, strain ubp8, hits give low values",1
same,normalized growth,"S. cerevisiae deletion strains, locus YMR307W, strain GAS1, hits give low values",0.951
same,normalized growth,"S. cerevisiae deletion strains, locus YNL067W, strain RPL9B, hits give low values",1.03
same,normalized growth,[9],1.01
same,normalized growth,"S. cerevisiae deletion strains, locus YNL233W, strain BNI4, hits give low values",1.03
same,normalized growth,"S. cerevisiae deletion strains, locus YNL250W, strain rad50, hits give low values",0.998
same,normalized growth,"S. cerevisiae deletion strains, locus YNL271C, strain bni1, hits give low values",0.989
same,normalized growth,"S. cerevisiae deletion strains, locus YNL298W, strain CLA4, hits give low values",0.984
same,normalized growth,"S. cerevisiae deletion strains, locus YNL307C, strain MCK1, hits give low values",0.994
same,normalized growth,"S. cerevisiae deletion strains, locus YNR052C, strain pop2, hits give low values",1.04
same,normalized growth,"S. cerevisiae deletion strains, locus YOL012C, strain htz1",0.912
same,normalized growth,"S. cerevisiae deletion strains, locus YOL147C, strain pex11, hits give low values",0.989
same,normalized growth,"S. cerevisiae deletion strains, locus YOR061W, strain CKA2, hits give low values",0.944
same,normalized growth,"S. cerevisiae deletion strains, locus YOR069W, strain VPS5, hits give low values",0.986
same,normalized growth,"S. cerevisiae deletion strains, locus YOR136W, strain idh2, hits give low values",0.994
same,normalized growth,"S. cerevisiae deletion strains, locus YOR144C, strain elg1, hits give low values",0.991
same,normalized growth,"S. cerevisiae deletion strains, locus YOR184W, strain ser1, hits give low values",0.954
same,normalized growth,"S. cerevisiae deletion strains, locus YOR316C, strain cot1, hits give low values",0.992
same,normalized growth,[10],0.988
same,normalized growth,"S. cerevisiae deletion strains, locus YPR119W, strain clb2, hits give low values",1.01
same,normalized growth,"S. cerevisiae deletion strains, locus YPR141C, strain kar3, hits give low values",0.989
same,normalized growth,"S. cerevisiae deletion strains, locus YPR163C, strain tif3, hits give low values",0.987
same,normalized growth,"S. cerevisiae deletion strains, locus YPR167C, strain met16, hits give low values",0.996
same,normalized growth,"S. cerevisiae deletion strains, strain wtn01, hits give low values",0.98
same,normalized growth,[11],0.979
FC(F)(F)c1cc(-c2ccco2)nc2cc(-c3ccco3)nn12,normalized growth,"S. cerevisiae deletion strains, locus YAL013W, strain DEP1, hits give low values",0.869 (active)
same,normalized growth,[1],0.908 (active)
same,normalized growth,"S. cerevisiae deletion strains, locus YCL061C, strain MRC1, hits give low values",0.98
same,normalized growth,[2],0.972
same,normalized growth,"S. cerevisiae deletion strains, locus YDR150W, strain NUM1, hits give low values",0.889
same,normalized growth,[3],0.97
same,normalized growth,[4],0.958
same,normalized growth,[5],0.722
same,normalized growth,"S. cerevisiae deletion strains, locus YHR087W, strain rtc3, hits give low values",0.935
same,normalized growth,"S. cerevisiae deletion strains, locus YJL187C, strain SWE1, hits give low values",0.973
same,normalized growth,[6],0.881 (active)
same,normalized growth,"S. cerevisiae deletion strains, locus YJR075W, strain HOC1, hits give low values",0.903
same,normalized growth,[7],0.729 (active)
same,normalized growth,"S. cerevisiae deletion strains, locus YLR058C, strain SHM2 (second series), hits give low values",0.96
same,normalized growth,"S. cerevisiae deletion strains, locus YLR085C, strain ARP6, hits give low values",0.829
same,normalized growth,[8],0.883
same,normalized growth,"S. cerevisiae deletion strains, locus YML094W, strain GIM5, hits give low values",0.889
same,normalized growth,"S. cerevisiae deletion strains, locus YMR219W, strain ESC1, hits give low values",1
same,normalized growth,"S. cerevisiae deletion strains, locus YMR263W, strain SAP30, hits give low values",0.899 (active)
same,normalized growth,[9],0.949
same,normalized growth,"S. cerevisiae deletion strains, locus YNL298W, strain CLA4 (second series), hits give low values",0.859
same,normalized growth,"S. cerevisiae deletion strains, locus YNL322C, strain KRE1, hits give low values",0.997
same,normalized growth,"S. cerevisiae deletion strains, locus YNR030W, strain Alg12, hits give low values",0.798 (active)
same,normalized growth,"S. cerevisiae deletion strains, locus YPL055C, strain LGE1, hits give low values",0.851
same,normalized growth,[10],0.844 (active)
same,normalized growth,"S. cerevisiae deletion strains, locus YPR135W, strain CTF4, hits give low values",0.594 (active)
same,normalized growth,[11],0.988
